This is an account of results in PubChem BioAssay.

Calls of active or inactive are those of the source.

Test [1] can be described thus: binders of probe aFSTL3 on microarray, primary screen, stem cell growth factor project, biochemical, small-molecule microarray, fluorescence 635/667 (AID 1064).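 Further: measures binding of the biotinylated anti-FSTL3 antibody to printed compounds.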 The note with it: higher = more signal.
A short description of test [2]: binders from COS7 lysate, DM2A8 probe, primary screen, torsin A project, cell lysate, small-molecule microarray, fluorescence 635/667 (AID 1065). The settings on record: higher = more signal, COS7 lysate expressing mutant human TOR1A.
Test [3] can be described thus: binders of probe aFGF2 on microarray, primary screen, stem cell growth factor project, biochemical, small-molecule microarray, fluorescence 635/667 (AID 1067).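 Further: measures binding of biotinylated aFGF2 protein to printed compounds on slides; z-score merges feature fluorescence and signal-to-noise across triplicate slides.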 The note with it: higher = more signal.
Test [4] in a line: binders of probe aFGF10 on microarray, primary screen, stem cell growth factor project, biochemical, small-molecule microarray, fluorescence 635/667 (AID 1071).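 Further: score merges 667 nm spot intensity and signal to noise from triplicate slides.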 The settings on record: higher = more signal.
In test [5] the target is Neurogenic locus notch homolog protein 2 (Homo sapiens) (UniProt Q04721). Nature of the test: Notch2 binders on small-molecule microarrays, primary screen, biochemical, small-molecule microarray, 635 nm fluorescence, stem cell growth factors (AID 1073). The note with it: Notch2 binding, higher = more signal.
Neurogenic locus notch homolog protein 2 (Homo sapiens), sequence (Q04721 whole entry, looked up, canonical isoform): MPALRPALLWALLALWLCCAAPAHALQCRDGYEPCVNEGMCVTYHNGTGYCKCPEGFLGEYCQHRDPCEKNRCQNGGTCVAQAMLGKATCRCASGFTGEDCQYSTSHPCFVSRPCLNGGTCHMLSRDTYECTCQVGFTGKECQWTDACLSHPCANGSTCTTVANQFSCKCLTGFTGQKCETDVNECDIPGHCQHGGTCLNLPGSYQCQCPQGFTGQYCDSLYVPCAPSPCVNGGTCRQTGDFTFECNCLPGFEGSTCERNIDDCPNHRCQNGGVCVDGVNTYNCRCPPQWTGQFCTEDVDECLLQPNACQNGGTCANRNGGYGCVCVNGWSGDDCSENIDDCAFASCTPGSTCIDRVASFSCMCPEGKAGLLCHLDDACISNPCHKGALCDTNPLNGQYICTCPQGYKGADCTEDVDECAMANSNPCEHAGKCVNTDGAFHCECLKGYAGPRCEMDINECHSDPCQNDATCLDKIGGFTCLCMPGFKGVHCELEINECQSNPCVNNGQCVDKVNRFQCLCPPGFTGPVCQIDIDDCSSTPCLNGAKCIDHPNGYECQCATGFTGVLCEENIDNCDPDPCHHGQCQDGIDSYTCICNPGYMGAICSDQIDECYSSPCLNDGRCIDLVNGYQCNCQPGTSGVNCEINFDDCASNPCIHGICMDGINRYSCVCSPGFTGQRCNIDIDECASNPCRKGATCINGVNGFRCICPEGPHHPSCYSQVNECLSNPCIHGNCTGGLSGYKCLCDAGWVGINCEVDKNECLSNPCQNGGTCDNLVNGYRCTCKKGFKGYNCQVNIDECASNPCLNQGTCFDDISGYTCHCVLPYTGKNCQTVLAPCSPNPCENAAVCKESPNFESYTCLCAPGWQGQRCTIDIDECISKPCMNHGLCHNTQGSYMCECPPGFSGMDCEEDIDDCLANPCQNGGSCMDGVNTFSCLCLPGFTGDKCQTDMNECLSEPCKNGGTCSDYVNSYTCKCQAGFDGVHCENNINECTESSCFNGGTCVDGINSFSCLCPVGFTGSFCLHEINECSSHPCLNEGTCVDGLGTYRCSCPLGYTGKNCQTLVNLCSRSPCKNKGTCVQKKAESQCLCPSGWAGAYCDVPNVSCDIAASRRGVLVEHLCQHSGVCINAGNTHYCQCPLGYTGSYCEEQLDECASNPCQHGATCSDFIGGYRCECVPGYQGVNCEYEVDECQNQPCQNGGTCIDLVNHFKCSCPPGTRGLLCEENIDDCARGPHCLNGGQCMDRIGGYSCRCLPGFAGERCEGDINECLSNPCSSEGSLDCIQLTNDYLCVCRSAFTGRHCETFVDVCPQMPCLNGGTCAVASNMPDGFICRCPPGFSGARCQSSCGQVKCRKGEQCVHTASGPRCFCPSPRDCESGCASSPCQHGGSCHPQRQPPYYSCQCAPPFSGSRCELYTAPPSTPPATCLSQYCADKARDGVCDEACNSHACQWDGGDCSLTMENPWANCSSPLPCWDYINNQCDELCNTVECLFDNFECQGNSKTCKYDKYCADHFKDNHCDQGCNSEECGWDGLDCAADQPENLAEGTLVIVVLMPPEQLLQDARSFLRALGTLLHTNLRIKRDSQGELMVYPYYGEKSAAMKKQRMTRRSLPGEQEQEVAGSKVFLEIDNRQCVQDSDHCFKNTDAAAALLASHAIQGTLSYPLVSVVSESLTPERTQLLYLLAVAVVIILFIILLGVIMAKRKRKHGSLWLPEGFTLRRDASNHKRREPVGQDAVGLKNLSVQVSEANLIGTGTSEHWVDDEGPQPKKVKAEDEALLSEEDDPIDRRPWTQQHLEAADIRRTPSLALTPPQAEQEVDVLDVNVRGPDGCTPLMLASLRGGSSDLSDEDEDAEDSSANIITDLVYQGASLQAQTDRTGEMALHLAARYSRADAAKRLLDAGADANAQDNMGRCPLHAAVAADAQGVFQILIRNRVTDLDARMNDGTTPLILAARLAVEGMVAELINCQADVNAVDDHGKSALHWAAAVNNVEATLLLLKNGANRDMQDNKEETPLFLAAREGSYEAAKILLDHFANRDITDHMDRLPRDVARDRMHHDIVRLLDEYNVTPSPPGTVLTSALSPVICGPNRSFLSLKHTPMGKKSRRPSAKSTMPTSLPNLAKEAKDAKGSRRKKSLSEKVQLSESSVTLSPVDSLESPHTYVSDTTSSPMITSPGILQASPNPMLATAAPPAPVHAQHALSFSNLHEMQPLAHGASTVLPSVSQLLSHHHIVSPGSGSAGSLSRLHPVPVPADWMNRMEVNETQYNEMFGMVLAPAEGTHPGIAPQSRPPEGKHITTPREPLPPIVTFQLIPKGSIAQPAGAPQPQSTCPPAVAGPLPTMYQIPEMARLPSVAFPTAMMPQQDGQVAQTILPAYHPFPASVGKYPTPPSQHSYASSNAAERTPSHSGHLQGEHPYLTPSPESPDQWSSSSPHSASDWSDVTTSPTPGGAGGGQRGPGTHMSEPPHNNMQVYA
Test [6] has as its target Pro-neuregulin-1, membrane-bound isoform (Homo sapiens) (UniProt Q02297). As to the kind of experiment: NRG1 binders on small-molecule microarrays, primary screen, psychiatric disease protein project, biochemical, small-molecule microarray, fluorescence 635/667 (AID 1075).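 Further: score combines 667 nm spot fluorescence with signal to noise.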 The settings on record: NRG1 binding, 635 nm fluorescence, higher = more signal.
Test [7] deals with Neuregulin-1 EGF-like domain. Nature of the test: binders of neuregulin-1 EGF-like domain, primary screen, biochemical, small-molecule microarray, 635 nm fluorescence (AID 1081).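 Further: binding of the protein to compounds printed on small-molecule microarray slides.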 The settings on record: small-molecule microarray binding, higher = more signal.
Test [8] can be described thus: FRG1 promoter luciferase signal modulators, primary screen, FRG1 inhibition for FSHD, cell-based, C2C12 myotubes, firefly/Renilla luciferase, luminescence (AID 1084). The note with it: higher = more signal, called active from +8 up or from −8 down.
A short description of test [9]: binders of probe aFST on microarray, primary screen, stem cell growth factor project, biochemical, small-molecule microarray, fluorescence 635/667 (AID 1086).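 Further: score merges 667 nm fluorescence with signal-to-noise of each printed compound spot.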 The settings on record: higher = more signal.
Test [10] can be described thus: binders of probe aHhip on microarray, primary screen, stem cell growth factor project, biochemical, small-molecule microarray, fluorescence 635/667 (AID 1087).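 Further: score merges spot fluorescence at 667nm with spot signal to noise ratio.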 The settings on record: higher = more signal.
In test [11] the test system is PRMT1 (protein arginine N-methyltransferase 1). Nature of the test: PRMT1 binders on small-molecule microarrays, primary screen, biochemical, small-molecule microarray, 635 nm fluorescence (AID 1088).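 Further: binding of Prmt1 protein to compounds spotted on small-molecule microarray slides.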 The note with it: small-molecule microarray binding, higher = more signal.
Test [12] can be described thus: yeast growth modulation, basal conditions, primary screen, YJM789 clinical isolate, OD600, 24 h (AID 1089).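 Further: growth of clinical yeast isolate S. cerevisiae YJM 789 seeded 1000 cells per well; test concentration not given here.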 The note with it: S. cerevisiae YJM789 growth, higher = more signal, called active from +8 up or from −8 down.
Test [13] in a line: fission yeast growth modulation, primary screen, strain 972, OD600, 24 h, no modulator (AID 1090).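 Further: basal condition with compound alone and no growth modifier present; test concentration not given here.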 The note with it: S. pombe 972 growth, higher = more signal, called active from +8 up or from −8 down.
Test [14] can be described thus: S. cerevisiae growth modulation with rapamycin, primary screen, strain BY4716, OD600, 96 h (AID 1091). Further: test concentration not given here. The settings on record: higher = more signal, called active from +8 up or from −8 down.
Test [15] has as its target Torsin-1A-interacting protein 2 (Homo sapiens) (UniProt Q8NFQ8). As to the kind of experiment: LULL1 binders on small-molecule microarray, primary screen, cell lysate, human LULL1 lysate, 635/667 nm fluorescence (AID 1092).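 Further: probe is lysate of COS7 cells overexpressing human LULL1; score merges per-feature 667 nm fluorescence with signal-to-noise.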 The note with it: hLULL1 lysate binding, 635 nm fluorescence, higher = more signal.
Test [16] is described as follows: E. coli growth modulation, two-sided OD650, primary screen, E. coli filamentation project, strain DRC41, 24 h (AID 1093).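 Further: MC1000 strain lacking acrAB efflux and sulA so SOS filamentation is blocked; test concentration not given here.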 The settings on record: OD650, 24 h, higher = more signal, called active from +8 up or from −8 down.
Test [17] can be described thus: small-molecule microarray binders of probe aLefty2, primary screen, biochemical, biotinylated probe, 635/667 nm fluorescence (AID 1094).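 Further: score merges spot fluorescence near 667 nm with spot signal-to-noise ratio.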 The settings on record: higher = more signal.
The subject of test [18] is Noggin (protein binding on small-molecule microarray). As to the kind of experiment: Noggin binders on small-molecule microarray, primary screen, biochemical, 635/667 nm fluorescence (AID 1095).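 Further: score merges 667 nm feature fluorescence with signal to noise over triplicate slides.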 The settings on record: 635 nm fluorescence, higher = more signal.
In test [19] the target is Neurogenic locus notch homolog protein 3 (Homo sapiens) (UniProt Q9UM47). As to the kind of experiment: NOTCH3 binders on small-molecule microarray, primary screen, biochemical, 635/667 nm fluorescence (AID 1096). The note with it: NOTCH3 binding, 635 nm fluorescence, higher = more signal.
Neurogenic locus notch homolog protein 3 (Homo sapiens), sequence (Q9UM47 whole entry, looked up): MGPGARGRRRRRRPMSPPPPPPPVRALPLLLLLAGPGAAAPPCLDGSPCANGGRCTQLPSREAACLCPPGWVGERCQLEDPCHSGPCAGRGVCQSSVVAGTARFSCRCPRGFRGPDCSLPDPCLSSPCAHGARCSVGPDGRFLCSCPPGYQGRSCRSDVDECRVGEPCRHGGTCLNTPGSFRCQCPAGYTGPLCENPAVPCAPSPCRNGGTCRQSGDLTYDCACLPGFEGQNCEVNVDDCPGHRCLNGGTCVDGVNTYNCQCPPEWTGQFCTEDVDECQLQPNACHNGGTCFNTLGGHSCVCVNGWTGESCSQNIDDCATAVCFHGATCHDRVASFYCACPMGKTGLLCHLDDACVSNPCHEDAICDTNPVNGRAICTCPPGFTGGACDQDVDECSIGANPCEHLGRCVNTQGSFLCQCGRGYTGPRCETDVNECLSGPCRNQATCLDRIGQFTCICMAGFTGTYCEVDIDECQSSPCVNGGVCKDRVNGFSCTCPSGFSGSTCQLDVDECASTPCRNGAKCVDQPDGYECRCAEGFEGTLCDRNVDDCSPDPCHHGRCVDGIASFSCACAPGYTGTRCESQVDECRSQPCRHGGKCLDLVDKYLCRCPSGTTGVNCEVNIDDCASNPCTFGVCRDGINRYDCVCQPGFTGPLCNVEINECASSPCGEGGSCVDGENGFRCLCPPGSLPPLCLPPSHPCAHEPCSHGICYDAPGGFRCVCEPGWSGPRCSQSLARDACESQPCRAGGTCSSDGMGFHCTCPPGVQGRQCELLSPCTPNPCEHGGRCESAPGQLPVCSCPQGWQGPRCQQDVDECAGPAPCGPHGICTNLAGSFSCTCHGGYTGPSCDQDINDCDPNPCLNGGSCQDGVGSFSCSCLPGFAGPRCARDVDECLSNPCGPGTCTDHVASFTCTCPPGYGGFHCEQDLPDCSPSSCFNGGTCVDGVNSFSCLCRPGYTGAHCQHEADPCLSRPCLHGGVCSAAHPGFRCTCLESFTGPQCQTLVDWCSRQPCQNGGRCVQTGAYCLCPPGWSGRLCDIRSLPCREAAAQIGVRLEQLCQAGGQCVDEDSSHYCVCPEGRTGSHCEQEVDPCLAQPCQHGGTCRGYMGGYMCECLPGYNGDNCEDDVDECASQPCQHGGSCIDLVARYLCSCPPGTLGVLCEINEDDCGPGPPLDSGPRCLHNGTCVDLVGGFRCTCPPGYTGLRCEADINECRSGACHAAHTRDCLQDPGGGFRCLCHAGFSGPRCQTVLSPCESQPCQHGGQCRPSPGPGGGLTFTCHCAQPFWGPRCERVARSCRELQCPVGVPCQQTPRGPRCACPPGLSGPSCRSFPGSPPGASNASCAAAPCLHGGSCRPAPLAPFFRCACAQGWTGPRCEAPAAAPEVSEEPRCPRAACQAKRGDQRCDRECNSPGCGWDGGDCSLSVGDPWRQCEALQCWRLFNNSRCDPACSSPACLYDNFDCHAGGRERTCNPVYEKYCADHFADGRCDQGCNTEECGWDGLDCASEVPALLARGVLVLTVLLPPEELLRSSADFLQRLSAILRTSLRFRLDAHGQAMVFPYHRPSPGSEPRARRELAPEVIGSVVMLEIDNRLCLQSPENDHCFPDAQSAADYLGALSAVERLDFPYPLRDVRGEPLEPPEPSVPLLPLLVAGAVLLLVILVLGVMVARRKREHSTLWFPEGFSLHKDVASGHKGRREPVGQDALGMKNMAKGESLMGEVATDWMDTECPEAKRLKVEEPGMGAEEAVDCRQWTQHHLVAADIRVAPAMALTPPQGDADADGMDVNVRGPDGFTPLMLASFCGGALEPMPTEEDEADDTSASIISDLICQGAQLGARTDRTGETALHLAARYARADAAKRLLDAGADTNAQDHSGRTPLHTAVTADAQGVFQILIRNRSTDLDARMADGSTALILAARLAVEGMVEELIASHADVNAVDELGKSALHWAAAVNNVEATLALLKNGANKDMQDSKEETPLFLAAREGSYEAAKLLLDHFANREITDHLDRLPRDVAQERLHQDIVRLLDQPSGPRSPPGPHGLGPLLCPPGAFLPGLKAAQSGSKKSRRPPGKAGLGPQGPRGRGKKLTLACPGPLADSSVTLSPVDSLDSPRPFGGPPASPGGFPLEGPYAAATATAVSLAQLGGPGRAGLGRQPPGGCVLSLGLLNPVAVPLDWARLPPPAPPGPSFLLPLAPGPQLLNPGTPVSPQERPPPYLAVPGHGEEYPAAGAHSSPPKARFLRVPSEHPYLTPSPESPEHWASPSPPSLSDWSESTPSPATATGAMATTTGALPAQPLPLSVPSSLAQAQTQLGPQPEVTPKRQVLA
A short description of test [20]: small-molecule microarray binders of probe aEGFR, primary screen, biochemical, biotinylated probe, 635/667 nm fluorescence (AID 1097).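 Further: probe is a biotinylated anti-EGFR antibody binding compounds printed on slides; score combines fluorescence near 667 nm and signal to noise of each spot.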 The settings on record: higher = more signal.

`O=C1C=C[C@@H](O)[C@@H]2[C@@H]3C(=O)N(Cc4ccccc4)C(=O)[C@@H]3CC[C@@H]12`: the composite z-score was -0.496 in test [1]; -0.0062 in [2]; -0.171 in test [3]; 0.373 in [4]; 0.632 in [5]; 0.159 in test [6]. For the same compound, the composite z-score was 0.543 in [7]; 0.0563 in test [9]; 0.226 in test [10]; -0.136 in test [11]; 0.0218 in test [15]; -0.147 in test [17]. Also, the composite z-score in test [18] was 0.562; in test [19], 0.798; in [20], -0.104. Also, the z-score in test [8] was -0.895 (inactive); in test [12] it was 0.0129 (inactive); in test [13], -0.676 (inactive); in [14], -0.795 (inactive); in test [16], 0.575 (inactive).

Consider `CC(CCN1CCCCc2nc(C)c(C)cc21)=NOC[C@@H](O)[C@H]1O[C@@H]2OC(C)(C)O[C@@H]2[C@H]1O`, for which the composite z-score is -0.368 in test [1]; 0.454 in test [2]; -0.138 in test [3]; 0.188 in [4]; -0.224 in test [5]; 0.459 in test [6]. For the same compound, the composite z-score in [7] was 0.0465; in [9], -0.346; in test [10] it was -0.136; in test [11] it was 0.908; in test [15], -0.428; in [17] it was -0.225. Also, the composite z-score in test [18] was 1.07; in test [19] it was 0.218; in test [20], -0.0179. The z-score in test [8] is 0.442 (inactive); in test [12] it was -1.58 (inactive); in test [13], 0.186 (inactive); in test [14], -0.164 (inactive); in [16], 0.579 (inactive).

On to `C=CC[C@@H]1C=C[C@H](ON=C2C[C@@H](O)[C@@H](O)[C@@H]3[C@@H]4C(=O)N(CC)C(=O)[C@@H]4CC[C@@H]23)[C@@H](CO)O1`, for which the composite z-score is -0.416 in [1]; 1.86 in [2]; -0.0793 in test [3]; 0.228 in [4]; -0.395 in test [5]; -0.417 in [6]. The composite z-score in test [7] is -0.33; in test [9], 0.245; in [10], -0.0994; in test [11], 0.245; in test [15], -0.004; in [17], -0.0736. In addition, the results for the composite z-score in test [18], in test [19] and in test [20] were 0.107, -0.724 and -0.119, respectively. Moreover, the z-score is 1.15 (inactive) in [8]; 0.442 (inactive) in test [12]; -0.376 (inactive) in test [13]; 0.445 (inactive) in test [14]; -0.876 (inactive) in test [16].

`CC(CCN1CCCc2nc(C)c(C)cc21)=NO[C@H](C)c1cn([C@H](CO)Cc2ccccc2)nn1`: the composite z-score in test [1] was -0.303; in test [2], 0.455; in test [3], -0.0568; in test [4], 0.545; in test [5], 0.531; in [6], 0.0463. The composite z-score in test [7] was 1.03; in test [9] it was 0.64; in [10] it was -0.236; in test [11], 1.56; in [15], 0.894; in test [17] it was -0.0441. Also, the composite z-score is 0.633 in test [18], 1.01 in test [19] and 0.0386 in [20]. Further, the z-score in [8] is 1.53 (inactive); in test [12], 1.09 (inactive); in test [13], 0.374 (inactive); in test [14], 0.399 (inactive); in test [16], -0.748 (inactive).

For `CC(C)CON=C1C[C@@H](O)[C@@H](O)[C@@H]2[C@@H]3C(=O)N(C(C)(C)C)C(=O)[C@@H]3CC[C@@H]12`, the composite z-score in test [1] is -0.7; in test [2], 2.77; in test [3], -0.243; in test [4], -0.541; in test [5], -0.483; in [6], -0.517. Besides, the composite z-score is 0.694 in [7]; -0.0117 in [9]; -0.303 in test [10]; 1.37 in test [11]; -0.495 in [15]; -0.317 in test [17]. The composite z-score in test [18] is 1.02; in test [19] it was -0.269; in [20] it was -0.0638. The z-score in [8] was 0.0071 (inactive); in [12], 0.118 (inactive); in [13], -0.182 (inactive); in test [14] it was -0.147 (inactive); in test [16], 0.222 (inactive).
